{
  "source": "PubChem BioAssay (EPA / NIEHS)",
  "key": {"[1]": {"target": "human Serotonin, 5-Hydroxytryptamine Receptor 2A (5HT2A), HTR2A (gene 3356) (UniProt P28223)", "sequence (P28223 whole entry, looked up)": "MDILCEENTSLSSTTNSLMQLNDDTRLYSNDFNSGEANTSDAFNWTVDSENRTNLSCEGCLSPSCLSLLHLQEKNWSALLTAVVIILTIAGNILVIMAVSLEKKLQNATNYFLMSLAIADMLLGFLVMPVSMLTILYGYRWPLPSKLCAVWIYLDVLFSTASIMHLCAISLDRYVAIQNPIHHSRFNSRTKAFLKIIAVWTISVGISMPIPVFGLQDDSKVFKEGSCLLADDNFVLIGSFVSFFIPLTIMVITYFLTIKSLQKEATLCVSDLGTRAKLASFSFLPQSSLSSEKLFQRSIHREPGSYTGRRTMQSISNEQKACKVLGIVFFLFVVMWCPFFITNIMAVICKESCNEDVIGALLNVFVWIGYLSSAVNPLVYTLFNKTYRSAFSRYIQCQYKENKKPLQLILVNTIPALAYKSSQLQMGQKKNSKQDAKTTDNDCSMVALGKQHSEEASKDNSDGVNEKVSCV", "test": "NVS_GPCR_h5HT2A: NovaScreen (NVS) G Protein-Coupled Receptor Assay for human Serotonin, 5-Hydroxytryptamine Receptor 2A (5HT2A) (AID 2283249)", "in_short": "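Human cortex membranes, cell-free radioligand binding; filter-based scintillation read 1.5 h after dosing. Duplicate screen at 25 uM first; displacement of specific binding (loss of signal) versus DMSO.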"}, "[2]": {"target": "guinea pig Opioid, Kappa 1 Receptor (OpiateK), OPRK1 (gene 100135587) (UniProt P41144)", "sequence (P41144 whole entry, looked up)": "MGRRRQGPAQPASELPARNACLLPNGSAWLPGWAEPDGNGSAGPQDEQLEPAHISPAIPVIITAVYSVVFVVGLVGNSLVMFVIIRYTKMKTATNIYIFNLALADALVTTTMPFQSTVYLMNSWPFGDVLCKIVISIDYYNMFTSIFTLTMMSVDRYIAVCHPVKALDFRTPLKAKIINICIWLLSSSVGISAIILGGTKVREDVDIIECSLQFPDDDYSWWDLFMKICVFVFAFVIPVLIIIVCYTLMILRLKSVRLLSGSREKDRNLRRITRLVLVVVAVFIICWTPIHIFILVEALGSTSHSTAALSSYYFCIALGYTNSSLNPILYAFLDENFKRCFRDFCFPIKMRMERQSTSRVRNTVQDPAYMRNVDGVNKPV", "test": "NVS_GPCR_gOpiateK: NovaScreen (NVS) G Protein-Coupled Receptor Assay for guinea pig Opioid, Kappa 1 Receptor (OpiateK) (AID 2283252);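 further: active means reduced radioligand binding relative to DMSO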", "in_short": "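Signal is scintillation counts of filter-trapped radioligand bound to guinea pig cerebellar membrane receptor, measured 2 hours post-dosing. Activity is loss of binding versus DMSO, first at 25 uM in duplicate, then as concentration series for actives.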"}, "[3]": {"target": "human Serotonin, 5-Hydroxytryptamine Receptor 6 (5HT6), HTR6 (gene 3362) (UniProt P50406)", "sequence (P50406 whole entry, looked up)": "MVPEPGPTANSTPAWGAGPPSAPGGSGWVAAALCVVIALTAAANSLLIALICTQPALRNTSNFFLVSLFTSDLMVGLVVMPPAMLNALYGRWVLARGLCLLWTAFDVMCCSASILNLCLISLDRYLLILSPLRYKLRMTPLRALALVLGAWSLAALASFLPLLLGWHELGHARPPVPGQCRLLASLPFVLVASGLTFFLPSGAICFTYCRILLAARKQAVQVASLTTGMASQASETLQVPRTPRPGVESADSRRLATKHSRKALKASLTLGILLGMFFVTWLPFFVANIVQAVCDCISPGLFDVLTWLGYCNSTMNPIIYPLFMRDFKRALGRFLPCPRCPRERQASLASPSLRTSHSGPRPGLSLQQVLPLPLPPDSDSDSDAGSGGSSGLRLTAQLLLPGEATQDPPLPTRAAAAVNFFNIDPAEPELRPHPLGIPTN", "test": "NVS_GPCR_h5HT6: NovaScreen (NVS) G Protein-Coupled Receptor Assay for human Serotonin, 5-Hydroxytryptamine Receptor 6 (5HT6) (AID 2283253)", "in_short": "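Radioligand binding to 5HT6 in HEK293-derived membranes, cell-free, 1 h after dosing; bound ligand measured by filter-based scintillation counting. Primary screen in duplicate at 25 uM; actives retested in concentration series.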"}, "[4]": {"target": "human Adenosine A1 Receptor (AdoRA1), ADORA1 (gene 134) (UniProt P30542)", "sequence (P30542 whole entry, looked up)": "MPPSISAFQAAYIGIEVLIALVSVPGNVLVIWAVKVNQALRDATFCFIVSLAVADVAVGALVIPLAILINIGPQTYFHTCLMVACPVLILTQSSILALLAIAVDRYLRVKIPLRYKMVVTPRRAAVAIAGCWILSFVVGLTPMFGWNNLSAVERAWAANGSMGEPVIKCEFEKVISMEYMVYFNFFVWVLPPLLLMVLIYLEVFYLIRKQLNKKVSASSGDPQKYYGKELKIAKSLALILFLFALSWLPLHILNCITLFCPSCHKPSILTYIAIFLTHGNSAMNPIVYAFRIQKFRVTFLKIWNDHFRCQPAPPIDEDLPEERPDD", "test": "NVS_GPCR_hAdoRA1: NovaScreen (NVS) G Protein-Coupled Receptor Assay for human Adenosine A1 Receptor (AdoRA1) (AID 2283254)", "in_short": "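Radioligand binding was run on human cortical membranes, cell-free, with filter-based scintillation counting 1 h after dosing. The primary screen was duplicate at 25 uM, followed by concentration series. Signal loss versus DMSO was fitted positive-direction.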"}, "[5]": {"target": "human Serotonin, 5-Hydroxytryptamine Receptor 7 (5HT7), HTR7 (gene 3363) (UniProt P34969)", "sequence (P34969 whole entry, looked up)": "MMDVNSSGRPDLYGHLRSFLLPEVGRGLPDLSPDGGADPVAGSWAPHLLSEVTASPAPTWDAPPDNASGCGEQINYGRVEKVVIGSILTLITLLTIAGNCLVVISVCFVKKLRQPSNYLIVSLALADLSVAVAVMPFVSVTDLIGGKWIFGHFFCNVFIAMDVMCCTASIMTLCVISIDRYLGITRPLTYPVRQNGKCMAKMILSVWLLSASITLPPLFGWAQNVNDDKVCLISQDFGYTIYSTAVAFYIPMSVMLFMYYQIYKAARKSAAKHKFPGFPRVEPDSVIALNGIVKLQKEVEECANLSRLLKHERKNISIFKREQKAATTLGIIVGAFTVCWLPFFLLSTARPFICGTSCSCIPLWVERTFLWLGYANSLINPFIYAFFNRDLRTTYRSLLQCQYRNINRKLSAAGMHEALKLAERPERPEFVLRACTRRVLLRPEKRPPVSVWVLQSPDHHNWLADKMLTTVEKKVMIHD", "test": "NVS_GPCR_h5HT7: NovaScreen (NVS) G Protein-Coupled Receptor Assay for human Serotonin, 5-Hydroxytryptamine Receptor 7 (5HT7) (AID 2283255);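 further: hits reduce specific radioligand binding relative to DMSO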", "in_short": "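Radioligand displacement on membranes from CHO cells expressing human 5HT7, 1 h incubation, filter-based scintillation counting. Primary screen used a single 25 uM concentration in duplicate; actives were followed up in concentration series.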"}, "[6]": {"tested_on": "guinea pig Muscarinic, Peripheral (Mperiperal) Receptor, Non-selective Binding, gene 100379235", "test": "NVS_GPCR_gMPeripheral_NonSelective: NovaScreen (NVS) G Protein-Coupled Receptor Assay for guinea pig Muscarinic, Peripheral (Mperiperal) Receptor, Non-selective Binding (AID 2283250)", "in_short": "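Guinea pig bladder membranes, radioligand binding read 1 h after dosing by filter scintillation counting; loss of signal vs DMSO. Primary duplicate screen at 25 uM, then concentration-response up to 50 uM.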"}, "[7]": {"target": "human Serotonin, 5-Hydroxytryptamine Receptor 5A (5HT5A), HTR5A (gene 3361) (UniProt P47898)", "sequence (P47898 whole entry, looked up)": "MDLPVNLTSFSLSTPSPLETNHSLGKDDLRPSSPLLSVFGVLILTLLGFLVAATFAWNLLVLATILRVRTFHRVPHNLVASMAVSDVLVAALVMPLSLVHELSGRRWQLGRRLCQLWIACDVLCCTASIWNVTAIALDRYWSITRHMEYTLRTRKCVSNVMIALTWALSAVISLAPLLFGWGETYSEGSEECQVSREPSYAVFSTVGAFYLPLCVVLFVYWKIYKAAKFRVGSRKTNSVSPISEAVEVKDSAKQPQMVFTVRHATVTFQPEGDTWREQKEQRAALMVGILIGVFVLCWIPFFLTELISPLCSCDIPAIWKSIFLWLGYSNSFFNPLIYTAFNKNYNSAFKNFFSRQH", "test": "NVS_GPCR_h5HT5A: NovaScreen (NVS) G Protein-Coupled Receptor Assay for human Serotonin, 5-Hydroxytryptamine Receptor 5A (5HT5A) (AID 2283251)", "in_short": "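Cell-free radioligand displacement binding on HEK293-derived membrane protein, 1 h incubation, filter-based scintillation counting. Primary screen in duplicate at 25 uM, actives followed in concentration series; loss of signal fitted versus DMSO.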"}, "[8]": {"tested_on": "bovine Histamine 1 Receptor (H1), gene 281231", "test": "NVS_GPCR_bH1: NovaScreen (NVS) G Protein-Coupled Receptor Assay for bovine Histamine 1 Receptor (H1) (AID 2283246)", "in_short": "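Radioligand displacement on bovine cerebellar membranes, 1 h after dosing, filter-based scintillation read-out; loss of signal vs DMSO. Duplicate single-concentration screen at 25 uM, then concentration-response up to 50 uM for hits.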"}, "[9]": {"tested_on": "guinea pig Leukotriene B4 Receptor (LTB4), gene 100379538", "test": "NVS_GPCR_gLTB4: NovaScreen (NVS) G Protein-Coupled Receptor Assay for guinea pig Leukotriene B4 Receptor (LTB4) (AID 2283247)", "in_short": "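Radioligand displacement on guinea pig spleen membranes, filter-based scintillation counting 2 h after dosing. Primary duplicate single point at 25 uM; hits over threshold (e.g. 30% inhibition) run in concentration-response up to 50 uM, DMSO baseline.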"}, "[10]": {"target": "guinea pig Leukotriene D4 Receptor (LTD4), CYSLTR1 (gene 100135514) (UniProt Q2NNR5)", "sequence (Q2NNR5 whole entry, looked up)": "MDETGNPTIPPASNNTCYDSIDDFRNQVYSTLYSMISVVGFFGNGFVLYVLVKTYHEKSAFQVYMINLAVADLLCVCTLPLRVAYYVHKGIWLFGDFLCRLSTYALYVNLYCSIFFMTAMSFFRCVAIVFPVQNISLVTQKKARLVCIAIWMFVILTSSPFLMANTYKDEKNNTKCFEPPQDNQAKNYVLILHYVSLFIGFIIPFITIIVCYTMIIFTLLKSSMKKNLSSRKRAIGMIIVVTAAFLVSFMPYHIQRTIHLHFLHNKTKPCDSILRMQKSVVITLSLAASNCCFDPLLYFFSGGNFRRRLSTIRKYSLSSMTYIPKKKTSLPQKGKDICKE", "test": "NVS_GPCR_gLTD4: NovaScreen (NVS) G Protein-Coupled Receptor Assay for guinea pig Leukotriene D4 Receptor (LTD4) (AID 2283248)", "in_short": "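Radioligand displacement on guinea pig lung membranes, 1 h incubation, filtration and scintillation counting; DMSO as negative control. Duplicate 25 uM primary screen, then singleton concentration-response up to 50 uM.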"}},
  "note": "Results filed as inconclusive are left out. Active and inactive are the calls of the source. How the source made its calls: active means hit-call score of the fitted dose curve at least 0.9, where 1 is the maximum; inconclusive means response in the unintended direction; inactive means score below 0.9.",
  "data": [
    {"smiles": "CCn1nc(C)c2c1C(=O)NCC(c1ccc(O)cc1)=N2", "values": [
      {"measurement": "outcome", "setting": "[1]", "result": "inactive"},
      {"measurement": "outcome", "setting": "[2]", "result": "inactive"},
      {"measurement": "outcome", "setting": "[3]", "result": "inactive"},
      {"measurement": "outcome", "setting": "[4]", "result": "inactive"},
      {"measurement": "AC50", "setting": "[5]", "result": "25 µM (active)"}
    ]},
    {"smiles": "CC(C)C(=O)Nc1ccc([N+](=O)[O-])c(C(F)(F)F)c1", "values": [
      {"measurement": "AC50", "setting": "[3]", "result": "4.5 µM (active)"},
      {"measurement": "outcome", "setting": "[4]", "result": "inactive"}
    ]},
    {"smiles": "c1ccc2cc3ccccc3cc2c1", "values": [
      {"measurement": "outcome", "setting": "[3]", "result": "inactive"}
    ]},
    {"smiles": "COc1cc(C(C)C)c2c(c1)S(=O)(=O)N(COc1cc(=O)n3cccc(OCCN4CCCCC4)c3n1)C2=O", "values": [
      {"measurement": "AC50", "setting": "[6]", "result": "2.22 µM (active)"},
      {"measurement": "AC50", "setting": "[2]", "result": "5.55 µM (active)"},
      {"measurement": "AC50", "setting": "[3]", "result": "2.55 µM (active)"}
    ]},
    {"smiles": "O=S(=O)(O)c1ccc(N=Nc2c(O)ccc3cc(S(=O)(=O)O)ccc23)cc1", "values": [
      {"measurement": "outcome", "setting": "[7]", "result": "inactive"},
      {"measurement": "outcome", "setting": "[2]", "result": "inactive"},
      {"measurement": "outcome", "setting": "[4]", "result": "inactive"},
      {"measurement": "outcome", "setting": "[5]", "result": "inactive"}
    ]},
    {"smiles": "CCCOc1ccc(S(=O)(=O)N2CCN(CC)CC2)cc1-c1nc2c(CC)n(Cc3ccccn3)nc2c(=O)[nH]1", "values": [
      {"measurement": "outcome", "setting": "[2]", "result": "inactive"},
      {"measurement": "AC50", "setting": "[4]", "result": "6.54 µM (active)"}
    ]},
    {"smiles": "NC(=O)N1c2ccccc2C=Cc2ccccc21", "values": [
      {"measurement": "outcome", "setting": "[8]", "result": "inactive"},
      {"measurement": "AC50", "setting": "[4]", "result": "7.33 µM (active)"}
    ]},
    {"smiles": "CCCCCCCCN(C)C", "values": [
      {"measurement": "outcome", "setting": "[6]", "result": "inactive"},
      {"measurement": "outcome", "setting": "[3]", "result": "inactive"},
      {"measurement": "AC50", "setting": "[5]", "result": "6.63 µM (active)"}
    ]},
    {"smiles": "OCC(CO)(CO)CO", "values": [
      {"measurement": "outcome", "setting": "[8]", "result": "inactive"}
    ]},
    {"smiles": "COCc1nnc(-c2ccc[n+]([O-])c2)n1-c1c(Cl)c(Cl)cc2[nH]c(=O)c(=O)[nH]c12", "values": [
      {"measurement": "outcome", "setting": "[9]", "result": "inactive"},
      {"measurement": "outcome", "setting": "[10]", "result": "inactive"},
      {"measurement": "outcome", "setting": "[3]", "result": "inactive"},
      {"measurement": "AC50", "setting": "[4]", "result": "32.2 µM (active)"}
    ]},
    {"smiles": "C=CCc1cc(S(=O)(=O)c2ccc(O)c(CC=C)c2)ccc1O", "values": [
      {"measurement": "AC50", "setting": "[7]", "result": "25 µM (active)"},
      {"measurement": "AC50", "setting": "[3]", "result": "0.0408 µM (active)"},
      {"measurement": "AC50", "setting": "[4]", "result": "3.19 µM (active)"},
      {"measurement": "AC50", "setting": "[5]", "result": "9.39 µM (active)"}
    ]},
    {"smiles": "Cc1nccn1-c1ccc(Sc2cccc(C3(C(N)=O)CCOCC3)c2)cc1", "values": [
      {"measurement": "AC50", "setting": "[9]", "result": "8.42 µM (active)"},
      {"measurement": "AC50", "setting": "[6]", "result": "25 µM (active)"},
      {"measurement": "AC50", "setting": "[2]", "result": "2.06 µM (active)"},
      {"measurement": "outcome", "setting": "[4]", "result": "inactive"}
    ]}
  ]
}
